The target of assay [1] is Death-associated protein kinase 1 (Homo sapiens) (UniProt P53355). The settings on record: at 1 µM.
Assay [2] has the same target. Conditions: at 10 µM.
In assay [3] the target is T1, Discoidin domain-containing receptor 2 (Homo sapiens) (UniProt Q16832).
T1 sequence (whole entry): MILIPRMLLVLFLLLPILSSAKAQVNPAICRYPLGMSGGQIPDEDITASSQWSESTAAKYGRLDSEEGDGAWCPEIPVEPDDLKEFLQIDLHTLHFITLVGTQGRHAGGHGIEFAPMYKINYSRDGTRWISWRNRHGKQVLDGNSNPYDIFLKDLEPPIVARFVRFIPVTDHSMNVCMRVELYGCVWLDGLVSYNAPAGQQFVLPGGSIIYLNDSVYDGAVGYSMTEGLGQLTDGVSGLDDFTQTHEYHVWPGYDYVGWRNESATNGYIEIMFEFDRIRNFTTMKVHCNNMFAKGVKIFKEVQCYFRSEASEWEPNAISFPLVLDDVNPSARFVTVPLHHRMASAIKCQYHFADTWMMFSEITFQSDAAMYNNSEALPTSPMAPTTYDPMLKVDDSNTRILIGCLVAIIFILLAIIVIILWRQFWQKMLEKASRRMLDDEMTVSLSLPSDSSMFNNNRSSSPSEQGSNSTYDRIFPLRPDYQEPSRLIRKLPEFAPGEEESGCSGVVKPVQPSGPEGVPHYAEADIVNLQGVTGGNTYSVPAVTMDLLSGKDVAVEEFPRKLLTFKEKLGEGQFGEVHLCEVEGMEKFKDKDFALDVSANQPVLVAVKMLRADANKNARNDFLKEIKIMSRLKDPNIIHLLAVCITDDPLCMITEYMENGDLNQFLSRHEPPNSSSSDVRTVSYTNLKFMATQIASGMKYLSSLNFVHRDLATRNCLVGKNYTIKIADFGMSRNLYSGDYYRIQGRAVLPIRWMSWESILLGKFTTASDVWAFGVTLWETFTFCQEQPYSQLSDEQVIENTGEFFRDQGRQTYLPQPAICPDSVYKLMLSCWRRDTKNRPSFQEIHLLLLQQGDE
The settings on record: at 1 µM.

The target of assay [4] is T1, Discoidin domain-containing receptor 2 (Homo sapiens). The settings on record: at 10 µM.
Assay [5] has as its target T2, Myotonin-protein kinase (Homo sapiens) (UniProt Q09013).
T2 sequence (whole entry): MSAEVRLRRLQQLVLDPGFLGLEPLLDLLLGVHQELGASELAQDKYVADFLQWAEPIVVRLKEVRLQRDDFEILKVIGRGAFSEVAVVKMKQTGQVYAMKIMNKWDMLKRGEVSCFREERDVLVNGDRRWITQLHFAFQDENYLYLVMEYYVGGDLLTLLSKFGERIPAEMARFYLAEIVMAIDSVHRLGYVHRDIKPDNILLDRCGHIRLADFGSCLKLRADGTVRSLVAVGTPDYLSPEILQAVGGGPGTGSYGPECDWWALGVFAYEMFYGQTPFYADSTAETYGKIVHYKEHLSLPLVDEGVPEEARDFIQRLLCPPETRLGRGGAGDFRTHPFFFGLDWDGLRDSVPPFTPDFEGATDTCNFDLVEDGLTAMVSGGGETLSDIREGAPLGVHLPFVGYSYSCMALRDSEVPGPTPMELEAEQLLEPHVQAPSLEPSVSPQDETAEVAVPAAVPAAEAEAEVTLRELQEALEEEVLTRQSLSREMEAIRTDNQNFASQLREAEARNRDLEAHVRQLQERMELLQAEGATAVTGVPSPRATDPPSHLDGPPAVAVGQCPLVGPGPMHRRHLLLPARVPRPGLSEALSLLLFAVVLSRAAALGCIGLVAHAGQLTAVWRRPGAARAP
Conditions: at 1 µM.

Assay [6] deals with T2, Myotonin-protein kinase (Homo sapiens). Conditions: at 10 µM.
For assay [7], the target named is T3, Serine/threonine-protein kinase 17A (Homo sapiens) (UniProt Q9UEE5).
T3 sequence (whole entry): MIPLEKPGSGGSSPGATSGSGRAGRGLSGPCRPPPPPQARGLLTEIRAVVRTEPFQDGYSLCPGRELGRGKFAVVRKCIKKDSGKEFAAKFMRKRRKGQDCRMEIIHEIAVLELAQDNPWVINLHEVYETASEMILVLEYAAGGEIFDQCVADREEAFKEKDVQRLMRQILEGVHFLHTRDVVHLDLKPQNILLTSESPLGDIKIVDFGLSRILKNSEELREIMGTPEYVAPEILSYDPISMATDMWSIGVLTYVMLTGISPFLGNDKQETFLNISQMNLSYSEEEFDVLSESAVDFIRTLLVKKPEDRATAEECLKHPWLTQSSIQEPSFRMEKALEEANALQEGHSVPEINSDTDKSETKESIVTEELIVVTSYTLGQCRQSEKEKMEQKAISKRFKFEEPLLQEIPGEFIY
Conditions: at 1 µM.

The target in assay [8] is T3, Serine/threonine-protein kinase 17A (Homo sapiens). Conditions: at 10 µM.
Assay [9] addresses T4, Dual specificity tyrosine-phosphorylation-regulated kinase 2 (Homo sapiens) (UniProt Q92630).
T4 sequence (whole entry): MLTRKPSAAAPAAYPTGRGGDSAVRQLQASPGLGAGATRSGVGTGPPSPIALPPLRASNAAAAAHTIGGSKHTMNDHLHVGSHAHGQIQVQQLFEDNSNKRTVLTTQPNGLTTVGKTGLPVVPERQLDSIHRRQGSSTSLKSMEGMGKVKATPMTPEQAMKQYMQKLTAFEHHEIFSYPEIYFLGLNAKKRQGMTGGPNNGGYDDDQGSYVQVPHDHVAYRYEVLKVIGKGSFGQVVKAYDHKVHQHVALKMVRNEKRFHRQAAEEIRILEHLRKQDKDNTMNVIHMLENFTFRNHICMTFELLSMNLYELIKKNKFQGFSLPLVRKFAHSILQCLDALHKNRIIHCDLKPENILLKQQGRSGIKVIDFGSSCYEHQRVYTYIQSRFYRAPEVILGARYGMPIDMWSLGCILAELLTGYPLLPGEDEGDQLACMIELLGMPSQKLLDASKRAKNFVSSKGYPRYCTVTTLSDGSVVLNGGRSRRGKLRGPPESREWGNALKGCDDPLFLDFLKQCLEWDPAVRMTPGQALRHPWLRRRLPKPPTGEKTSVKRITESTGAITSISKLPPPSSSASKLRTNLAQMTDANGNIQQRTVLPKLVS
Conditions: at 1 µM.

Assay [10] addresses T4, Dual specificity tyrosine-phosphorylation-regulated kinase 2 (Homo sapiens). The settings on record: at 10 µM.
The target in assay [11] is T5, Ephrin type-A receptor 1 (Homo sapiens) (UniProt P21709).
T5 sequence (whole entry): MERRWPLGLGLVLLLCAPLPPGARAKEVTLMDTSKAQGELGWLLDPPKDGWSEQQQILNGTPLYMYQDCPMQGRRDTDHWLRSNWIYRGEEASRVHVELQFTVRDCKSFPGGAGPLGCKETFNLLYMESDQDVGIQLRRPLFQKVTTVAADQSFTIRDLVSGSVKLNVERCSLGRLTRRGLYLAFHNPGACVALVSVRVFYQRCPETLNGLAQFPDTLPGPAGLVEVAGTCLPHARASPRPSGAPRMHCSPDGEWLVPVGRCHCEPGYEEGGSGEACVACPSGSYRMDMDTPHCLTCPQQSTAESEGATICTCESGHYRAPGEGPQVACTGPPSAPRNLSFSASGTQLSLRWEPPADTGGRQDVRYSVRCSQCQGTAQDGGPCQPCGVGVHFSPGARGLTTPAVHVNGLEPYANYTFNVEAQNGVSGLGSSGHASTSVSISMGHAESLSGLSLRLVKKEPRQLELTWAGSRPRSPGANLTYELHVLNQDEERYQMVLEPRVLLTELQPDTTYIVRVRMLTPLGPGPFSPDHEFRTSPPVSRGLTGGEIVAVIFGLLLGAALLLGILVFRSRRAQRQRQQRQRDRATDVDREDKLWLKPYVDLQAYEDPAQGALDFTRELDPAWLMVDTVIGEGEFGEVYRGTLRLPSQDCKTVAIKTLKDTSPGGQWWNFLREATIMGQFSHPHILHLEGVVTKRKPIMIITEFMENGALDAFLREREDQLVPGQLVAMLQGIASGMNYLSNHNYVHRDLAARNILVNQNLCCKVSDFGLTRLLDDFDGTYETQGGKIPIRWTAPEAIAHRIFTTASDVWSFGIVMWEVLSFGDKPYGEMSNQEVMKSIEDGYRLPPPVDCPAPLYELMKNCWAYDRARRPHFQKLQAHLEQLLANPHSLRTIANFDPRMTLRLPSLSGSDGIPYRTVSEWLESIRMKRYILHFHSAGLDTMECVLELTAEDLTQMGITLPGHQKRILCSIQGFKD
Conditions: at 10 µM.

The target of assay [12] is T6, Ephrin type-A receptor 3 (Homo sapiens) (UniProt P29320).
T6 sequence (whole entry): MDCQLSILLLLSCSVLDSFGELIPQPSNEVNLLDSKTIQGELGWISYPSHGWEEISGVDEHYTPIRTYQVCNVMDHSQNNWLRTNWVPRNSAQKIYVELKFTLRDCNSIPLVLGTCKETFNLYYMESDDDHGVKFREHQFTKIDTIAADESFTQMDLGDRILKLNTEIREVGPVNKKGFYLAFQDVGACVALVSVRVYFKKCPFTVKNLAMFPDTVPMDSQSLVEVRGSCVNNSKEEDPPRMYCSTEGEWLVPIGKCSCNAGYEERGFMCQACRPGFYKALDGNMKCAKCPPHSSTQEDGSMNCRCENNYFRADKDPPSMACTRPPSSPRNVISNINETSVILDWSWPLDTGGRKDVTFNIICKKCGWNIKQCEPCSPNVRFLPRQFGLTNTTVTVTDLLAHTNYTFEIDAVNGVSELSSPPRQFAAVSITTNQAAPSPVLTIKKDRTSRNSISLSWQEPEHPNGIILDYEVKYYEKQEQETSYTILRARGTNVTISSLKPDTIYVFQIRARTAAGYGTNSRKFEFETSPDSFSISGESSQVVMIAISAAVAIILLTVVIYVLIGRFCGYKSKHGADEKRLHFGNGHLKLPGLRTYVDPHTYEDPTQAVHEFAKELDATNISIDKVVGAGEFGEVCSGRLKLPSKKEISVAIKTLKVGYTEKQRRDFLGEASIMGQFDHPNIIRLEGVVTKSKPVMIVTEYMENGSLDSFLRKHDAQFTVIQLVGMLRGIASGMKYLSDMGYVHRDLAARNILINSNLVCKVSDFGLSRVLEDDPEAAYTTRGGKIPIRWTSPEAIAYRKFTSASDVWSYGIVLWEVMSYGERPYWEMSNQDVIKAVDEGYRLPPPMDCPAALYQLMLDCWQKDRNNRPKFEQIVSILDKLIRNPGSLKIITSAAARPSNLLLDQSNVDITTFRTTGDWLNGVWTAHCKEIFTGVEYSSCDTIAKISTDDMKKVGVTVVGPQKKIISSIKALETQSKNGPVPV
Conditions: at 1 µM.

Assay [13] has as its target Death-associated protein kinase 2 (Homo sapiens) (UniProt Q9UIK4). The settings on record: at 1 µM.
The target is the same in assay [14]. The settings on record: at 10 µM.
The target of assay [15] is T5, Ephrin type-A receptor 1 (Homo sapiens). Conditions: at 1 µM.
The target in assay [16] is Ephrin type-A receptor 2 (Homo sapiens) (UniProt P29317). Conditions: at 1 µM.
Chain of Ephrin type-A receptor 2 (Homo sapiens) (P29317 whole entry): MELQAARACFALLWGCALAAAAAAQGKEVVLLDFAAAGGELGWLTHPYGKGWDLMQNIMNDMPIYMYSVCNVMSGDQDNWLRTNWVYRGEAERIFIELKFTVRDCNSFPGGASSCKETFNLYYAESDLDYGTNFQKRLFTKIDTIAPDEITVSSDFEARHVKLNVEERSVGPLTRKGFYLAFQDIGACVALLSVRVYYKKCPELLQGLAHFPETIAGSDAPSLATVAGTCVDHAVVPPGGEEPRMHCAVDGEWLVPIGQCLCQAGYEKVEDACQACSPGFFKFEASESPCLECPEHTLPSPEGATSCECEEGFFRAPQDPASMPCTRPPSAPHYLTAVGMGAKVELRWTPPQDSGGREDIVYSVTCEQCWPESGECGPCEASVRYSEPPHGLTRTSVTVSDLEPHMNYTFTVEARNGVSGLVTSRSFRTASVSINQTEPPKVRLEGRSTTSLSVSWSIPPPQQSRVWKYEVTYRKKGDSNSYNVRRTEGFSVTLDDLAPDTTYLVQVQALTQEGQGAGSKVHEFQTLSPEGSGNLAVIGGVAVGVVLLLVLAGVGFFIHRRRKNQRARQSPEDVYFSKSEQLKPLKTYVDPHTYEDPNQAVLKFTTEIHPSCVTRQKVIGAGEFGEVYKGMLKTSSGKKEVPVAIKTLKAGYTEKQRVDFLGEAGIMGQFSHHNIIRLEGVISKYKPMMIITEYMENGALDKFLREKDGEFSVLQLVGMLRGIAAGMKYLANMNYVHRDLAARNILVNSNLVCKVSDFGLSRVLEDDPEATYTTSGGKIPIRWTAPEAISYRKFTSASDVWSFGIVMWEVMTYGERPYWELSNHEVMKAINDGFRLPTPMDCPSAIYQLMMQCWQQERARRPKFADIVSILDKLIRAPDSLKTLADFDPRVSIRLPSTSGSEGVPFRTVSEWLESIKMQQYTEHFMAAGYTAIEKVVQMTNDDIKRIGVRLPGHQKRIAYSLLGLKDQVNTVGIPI
For assay [17] the target is unchanged. The settings on record: at 10 µM.

Chain of Death-associated protein kinase 1 (Homo sapiens) (P53355 whole entry, looked up): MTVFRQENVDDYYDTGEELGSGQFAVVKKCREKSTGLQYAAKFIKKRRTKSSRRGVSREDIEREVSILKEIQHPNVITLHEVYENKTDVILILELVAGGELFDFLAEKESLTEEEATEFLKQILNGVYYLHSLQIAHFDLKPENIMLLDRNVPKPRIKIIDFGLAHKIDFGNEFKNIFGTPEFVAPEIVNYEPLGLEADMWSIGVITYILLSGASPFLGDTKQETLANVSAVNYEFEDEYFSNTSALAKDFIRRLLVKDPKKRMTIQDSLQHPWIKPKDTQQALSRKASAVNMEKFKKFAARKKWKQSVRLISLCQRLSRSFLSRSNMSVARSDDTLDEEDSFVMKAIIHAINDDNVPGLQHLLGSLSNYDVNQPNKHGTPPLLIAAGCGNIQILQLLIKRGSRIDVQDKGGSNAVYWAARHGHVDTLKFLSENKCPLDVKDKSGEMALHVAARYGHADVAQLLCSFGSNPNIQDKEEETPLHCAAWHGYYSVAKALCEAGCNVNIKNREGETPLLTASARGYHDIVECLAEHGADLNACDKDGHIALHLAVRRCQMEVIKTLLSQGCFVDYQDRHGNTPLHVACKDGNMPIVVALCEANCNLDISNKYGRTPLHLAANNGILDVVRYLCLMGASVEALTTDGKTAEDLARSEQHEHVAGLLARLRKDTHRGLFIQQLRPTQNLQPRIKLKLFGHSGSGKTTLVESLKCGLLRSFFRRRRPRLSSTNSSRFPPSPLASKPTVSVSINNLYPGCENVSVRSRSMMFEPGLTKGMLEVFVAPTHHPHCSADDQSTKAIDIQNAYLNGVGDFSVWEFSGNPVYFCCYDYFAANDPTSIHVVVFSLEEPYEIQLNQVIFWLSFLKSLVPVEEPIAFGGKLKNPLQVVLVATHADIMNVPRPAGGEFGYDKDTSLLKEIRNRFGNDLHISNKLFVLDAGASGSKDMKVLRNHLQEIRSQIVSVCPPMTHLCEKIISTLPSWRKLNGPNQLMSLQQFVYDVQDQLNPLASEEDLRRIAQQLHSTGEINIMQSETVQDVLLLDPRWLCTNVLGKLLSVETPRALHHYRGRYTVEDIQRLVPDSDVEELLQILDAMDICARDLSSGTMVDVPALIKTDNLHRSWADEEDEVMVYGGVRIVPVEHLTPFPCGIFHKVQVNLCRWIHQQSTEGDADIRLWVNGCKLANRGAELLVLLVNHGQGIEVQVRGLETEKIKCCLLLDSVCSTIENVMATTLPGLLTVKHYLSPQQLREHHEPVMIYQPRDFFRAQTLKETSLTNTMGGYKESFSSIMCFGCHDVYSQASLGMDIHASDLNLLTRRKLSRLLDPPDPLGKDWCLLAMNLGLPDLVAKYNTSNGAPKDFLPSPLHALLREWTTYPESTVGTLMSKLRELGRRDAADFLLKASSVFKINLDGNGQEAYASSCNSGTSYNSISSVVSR
Chain of Death-associated protein kinase 2 (Homo sapiens) (Q9UIK4 whole entry, looked up): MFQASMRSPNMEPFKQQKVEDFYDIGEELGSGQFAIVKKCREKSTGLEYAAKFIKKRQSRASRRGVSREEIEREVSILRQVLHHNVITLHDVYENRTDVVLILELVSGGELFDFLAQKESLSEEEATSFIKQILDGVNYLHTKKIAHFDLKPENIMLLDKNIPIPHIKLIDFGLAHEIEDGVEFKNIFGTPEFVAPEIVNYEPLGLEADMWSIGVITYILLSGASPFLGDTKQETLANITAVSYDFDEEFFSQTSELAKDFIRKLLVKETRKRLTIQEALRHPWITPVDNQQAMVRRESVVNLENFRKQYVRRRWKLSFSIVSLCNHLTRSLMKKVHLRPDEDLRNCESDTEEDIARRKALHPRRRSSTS

Turning to `N/C(=N\[N+](=O)[O-])N/N=C\c1ccc(-c2cccc([N+](=O)[O-])c2)o1`, the residual activity in [1] is 93%; in assay [2] it was 89%; in [3], 100%; in [4], 99%; in [5], 98%; in assay [6], 84%. Also, the residual activity in assay [7] turned out to be 76%; in assay [8], 87%; in assay [9] it was 90%; in assay [10] it was 95%; in assay [11], 97%; in assay [12], 97%.
Take `O=C1NC(=O)c2cc(Nc3ccc(F)cc3)c(Nc3ccc(F)cc3)cc21`: the residual activity in [1] came to 87%.
Regarding `CCN(CC)CCNC(=O)c1c(C)[nH]c(/C=C2\C(=O)Nc3ccc(Cl)cc32)c1C`, the residual activity in assay [1] came to 75%.
For the compound `Nc1n[nH]c2nc3ccccc3nc12`, the residual activity in assay [1] came out at 94%.
For the compound `COc1ccc(Cl)cc1NC(=O)Nc1cc(C)nc2ccccc12`, the residual activity in [1] turned out to be 94%.
For the compound `COc1cc(OC)c(/C=C2\C(=O)Nc3ccccc32)c(OC)c1`, the residual activity stood at 84% in assay [1]; 81% in assay [2]; 100% in assay [13]; 95% in assay [14]; 97% in assay [3]; 90% in assay [4]. Moreover, the residual activity was found to be 102% in assay [9]; 93% in assay [10]; 89% in assay [15]; 82% in assay [11]; 88% in [16]; 93% in assay [17]. In addition, in [12], the residual activity was 97%.
As for `C[C@@H](N)[C@H]1CC[C@H](C(=O)Nc2ccncc2)CC1`, the residual activity in [1] came to 102%.

As usually defined, the residual activity is the signal under treatment as a percentage of the control signal.

Source of the values: ChEMBL document CHEMBL2218924, “A broad activity screen in support of a chemogenomic map for kinase signalling research and drug discovery” (Biochem J, 2013).
